# Screening data from PubChem.
# PfHsp40 yeast – rescue of yeast from PfHsp40 toxicity, primary screen, S. cerevisiae, ATP luminescence; AID 504582, 2011; S. cerevisiae expressing PfHsp40, growth rescue; 0.68% of 340,000 active; growth rescue, % at 12.5 µM; in the data active = growth rescue above about 28%, passing the limit was not always enough; inconclusive = no clear call, values can overlap the other calls;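 note: yeast W303a lacking pdr1 and pdr3 grown in galactose medium; growth measured after three days at 30 °C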
# CCHF vOTU inh – CCHFV vOTU protease inhibitors, primary screen, biochemical, Pep-AMC substrate, fluorescence | Crimean-Congo hemorrhagic fever virus L polyprotein viral ovarian tumor (vOTU) protease … | inhibition, % at 11.5 µM | 0.55% of 370,000 active | AID 651958, 2012; in the data active = inhibition above about 30%; note: 0% = vehicle wells with enzyme and 100% = no enzyme wells
# PrP UTR inh – inhibition of PrP 5' UTR reporter expression | cell-based PrP 5' UTR mRNA reporter, plate reader | inhibition, % (concentration not given with the values) | 0.35% of 340,000 active | AID 488862, 2010; in the data active = inhibition above about 52%; note: 0 = median of the neutral control wells
# Y pestis TopoI – Yersinia pestis topoisomerase I inhibitors, primary screen, biochemical, cleavage product accumulation, plate reader, single point; DNA topoisomerase I (Yersinia pestis CO92); Y. pestis Topo-I cleavage product accumulation; activity, % at 10 µM; 0.064% of 360,000 active; AID 504884, 2011; in the data active = activity above about 50%, passing the limit was not always enough; inconclusive = no clear call, values can overlap the other calls
# BJeLR viability – MLPCN primary cell-based screen for lethality selective to Ras in HRASV12 cells; BJeLR (HRASV12) viability, CellTiter-Glo ATP luminescence, 48 h; 0.17% of 300,000 active; inhibition, % (concentration not given with the values); in the data active = inhibition above about 50%; inconclusive = no clear call, values can overlap the other calls
# PrPC TRFRET – inhibitors of human cell surface prion protein PrPC, primary screen, cell-based, TR-FRET; AID 720596, 2013; inhibition, % at 13.8 µM; TR-FRET read-out; Major prion protein (Homo sapiens), P04156; 0.43% of 370,000 active; in the data active = inhibition above about 24%; note: 0% = median of the test wells and 100% = reference compound wells
# PrP UTR cherry – prion 5' UTR mRNA inhibition, cherry-pick retest. shares compounds with PrP UTR inh. cell-based prion protein 5' UTR reporter, plate reader. inhibition, % at 2.5 µM. 48% of 1,100 active. AID 504592, 2011; in the data active = inhibition above about 54%; inconclusive = no clear call, values can overlap the other calls
# An asterisk follows results filed as active; ? = inconclusive; / = not tested or not shown. Shown are actives, neighbours in structure and some others; about 2% of the full set was active somewhere.
SMILES,PfHsp40 yeast,CCHF vOTU inh,PrP UTR inh,Y pestis TopoI,BJeLR viability,PrPC TRFRET,PrP UTR cherry
CCN(CCCl)c1cc(CN(C)C)cc(NC(=O)c2ccc(C(=O)Nc3cc(CN(C)C)cc(N(CC)CCCl)c3)cc2)c1,0,-7,95*,-46,/,-4,91*
COCc1cc(N2CCN(C(=O)OC(C)(C)C)C[C@H]2C)ccc1Br,/,9,/,/,/,5,/
OCCN1CN(c2ccccc2)C(=S)N(c2ccccc2)C1,/,-7,/,/,/,-6,/
O=C(Nc1ccc2[nH]ccc2c1)c1cc(-c2ccc(Cl)cc2)nc2ccccc12,/,9,/,/,/,3,/
O=C(Nc1ccc(Cl)cc1)C1CCCN1S(=O)(=O)c1cccc2cccnc12 (stereo not given),/,8,/,/,/,22,/
COC(=O)c1cc2c(c3c4cc(F)ccc4n(S(=O)(=O)c4ccccc4)c13)C(=O)N(Cc1ccco1)C2,/,0,/,/,/,-2,/
C#CCNC(=O)C[C@H]1C(=O)N(Cc2ccc(OC)cc2)C2=CCCC[C@@]21C(=O)OCC,/,-5,/,/,/,1,/
CC(=O)NC1=C(N2CC2C)C(=O)C(NC(C)=O)=C(N2CC2C)C1=O (stereo not given),-1,16,-10,2,/,-17,/
CCC(C(=O)Nc1ccccc1N1CCCC1)c1ccccc1Cl (stereo not given),/,7,/,/,/,4,/
Cc1ccc(C(=O)O/N=C(\N)c2ccccn2)cc1,-5,16,87*,8,3,-8,94*
C=CCn1c(SCc2c(C)noc2C)nc2ccccc2c1=O,0,-6,67*,11,30,5,82*
Cn1c(COc2ccccc2O)[n+](C)c2ccccc21,-1,1,1,1,8,-6,/
O=c1[nH]nc(Cc2ccccc2)c2ccccc12,6,-5,-16,9,-7,3,/
CCN1Cc2nnn(Cc3ccccc3)c2-c2cc(F)ccc2S1(=O)=O,/,-3,/,/,/,-6,/
CC(c1ccccc1)n1cc(C(=O)NCCCN2CCCC2)nn1 (stereo not given),/,-4,/,/,/,2,/
OCCN1CCN(CC/C=C2/c3ccccc3Sc3ccc(Cl)cc32)CC1,0,5,82*,7,/,-21,-19
CCN(CC)Cc1cc(C(C)(C)C)cc(N2CCOCC2)c1O,-2,-11,73*,1,/,-8,4
CC(C)c1nnc(NC(=O)c2ccc3c(c2)OCO3)s1,-2,-7,54*,0,-1,2,?
CCN(CC)C(=S)Nc1ccc(OC)cc1,2,-12,55*,3,4,-2,-15
Cc1cc(NC(=O)CSc2nc(C(C)(C)C)nc3ccccc23)no1,-1,-1,-31,1,9,1,/
COc1ccc(OC)c2[nH]c(=O)c(CCNC(=O)COc3ccccc3)cc12,-1,16,57*,14,3,-2,-6
Cc1c(Cl)cccc1Nc1n[nH]c(=S)s1,-1,-1,71*,0,/,-7,-17
COc1cc(OC)c2c(-c3cccc(-c4ccc(C(C)=O)cc4)c3)cc(=O)oc2c1,-1,/,64*,1,/,/,93*
O=C(Nc1cccc(-c2nc3ccccc3s2)c1)C1=COCCO1,1,1,-14,10,4,0,/
Cc1ccccc1N=Nc1c(N)n[nH]c1N,-1,12,55*,-2,-2,2,-26
SMILES,PfHsp40 yeast,CCHF vOTU inh,PrP UTR inh,Y pestis TopoI,BJeLR viability,PrPC TRFRET,PrP UTR cherry
CCSc1n[nH]c(=S)s1,1,-3,77*,-12,1,-4,-3
O=C(Cc1ccc(Cl)cc1)Nc1ccc(C(=O)N2CCOCC2)cc1,0,-3,63*,-5,1,2,-12
Cc1cc2cc(C(c3nnnn3Cc3ccco3)N3CCc4ccccc43)c(=O)[nH]c2cc1C (stereo not given),0,2,-14,26,-7,2,/
CS(=O)(=O)N(CC(=O)NCCSc1ccccn1)c1ccc(F)cc1,0,3,52*,-2,-13,1,4
CC(C)(C)c1ccc(C(=O)O/N=C(\N)c2ccccn2)cc1,0,15,77*,16,5,-3,75*
FC(F)C(F)(F)Oc1cccc(Nc2nccn3c(-c4ccc5ccccc5c4)cnc23)c1,/,12,/,10,/,10,/
CN1CCN(CC(=O)Nc2cccc(S(=O)(=O)N(C)c3ccccc3)c2)CC1,-1,7,91*,1,/,1,0
CCCOc1cccc(C2C(C(=O)c3cc4ccccc4o3)=C(O)C(=O)N2c2cc(C)on2)c1 (stereo not given),-1,18,-20,3,1,10,/
CC(C)C[C@@H]1COc2cc(N3CCOCC3)ccc2S(=O)(=O)N1,/,-7,/,/,/,-2,/
COc1cc(C2c3cc4c(cc3CC3COC(=O)N32)OCO4)cc(OC)c1OC (stereo not given),-1,5,58*,4,/,7,91*
O=C(c1cc(S(=O)(=O)NCc2ccco2)ccc1Br)N1CCOCC1,1,6,79*,1,/,-1,13
O=C(C1CCCCC1)N1CCC(c2nc3ccccc3[nH]2)CC1,1,-13,-4,2,3,4,/
Cc1ccc(OCCC(=O)OCC(=O)c2c(N)n(CC(C)C)c(=O)n(C)c2=O)cc1,3,12,89*,6,/,-3,1
Cc1ccc(C(=O)Nc2ncc([N+](=O)[O-])s2)cc1,6,3,71*,-6,13,-5,73*
COCc1cn(-c2ccc3c(c2)[C@]2(CC(=O)N(C)C2c2ccccc2)C(=O)N3CC(C)C)nn1 (stereo not given in full),/,-2,/,/,/,6,/
O=C(N/N=C(\c1ccccc1)c1ccccn1)c1ccccc1Cl,9,-6,28,2,15,10,/
CCOc1ccccc1C(=O)N1CCN(c2ccc(C(F)(F)F)cn2)CC1,2,21,62*,28,-3,3,8
CCOC(=O)c1ccc(CNC(=O)CCC(=O)O)cc1,-1,8,67*,-3,-2,1,-2
Cc1ccc(Sc2cnc3ccccc3n2)cc1,0,13,88*,-2,-6,22,-83
C=CCN1CC(COCc2ccccc2)OCCS1(=O)=O (stereo not given),/,-4,/,/,/,-2,/
C=CCn1c(C)c(C(=O)OCC)c2cc(O)c3ccccc3c21,-1,-1,-20,-6,-4,4,/
